Calls of active or inactive are those of the source.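 The calls were made as follows, unless noted: active = inhibition above 20% together with a positive visual image hit; inconclusive = visual image hit but inhibition not above 20%; inactive = no visual image hit.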

Experiment [1] can be described thus: inhibitors of TNFa-induced NFkB p65 translocation, primary screen, imaging, HUVEC, MLSMR starter and 10KST1 sets (AID 438).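 Also: compound added about 3h40 before a 20 min TNFalpha stimulation.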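 As to inhibition: signal is the nuclear over cytoplasmic p65 intensity ratio per well.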 The following applies: HUVEC TNFa-induced p65 nuclear translocation; cell count: measured here: nuclei count (cytotoxicity indicator), at 2.08 µM unless noted; inhibition: at 2 µM, stronger effect = higher value unless noted.
Experiment [2] can be described thus: inhibitors of mutant huntingtin aggregation, primary screen, imaging, exon1htt(103Q)mCFP cells, high-content imaging (AID 483;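 active = visual image review flags a hit and inhibition of aggregation exceeds 20%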;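 also: compound exposure lasted 3 days before fixation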;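 as to nuclei count: percent of the per-plate median nuclei count of sample wells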). As to conditions: exon1htt(103Q)mCFP cell line, aggregate imaging, at 2 µM; inhibition of aggregation: stronger effect = higher value; nuclei count: measured here: cell count, toxicity.
The nature of experiment [3]: inhibitors of E-selectin induction by TNFa, primary screen, imaging, HUVEC, immunofluorescence, MLSMR starter and 10KST1 sets (AID 487;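 active = visually confirmed hit in the image check and inhibition above 20%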;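 as to inhibition: signal is fraction of cell area covered by stained E-selectin grains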;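 as to nuclei count: 100% = median nuclei count of all wells on the same plate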). As to conditions: HUVEC TNFalpha-induced E-selectin immunofluorescence imaging, at 2 µM; inhibition: stronger effect = higher value; nuclei count: measured here: cell number, toxicity.
In experiment [4] the target is Voltage-gated potassium channel subunit beta-2 (Rattus norvegicus) (UniProt P62483). The experiment is described as follows: KvBeta enzyme negative modulators, primary screen, biochemical, NADPH fluorescence (AID 622;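 active = fluorescence slope higher than the sample average by over 3 SD, cut at about -0.22 in these data, passing the limit was not always enough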;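 also: slope of raw intensity against log time taken from 70 to 1610 s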). As to conditions: recombinant KvBeta, 4-cyanobenzaldehyde reduction, at 10 µM, stronger effect = higher value.
For experiment [5] the target is unchanged. Kind of experiment: KvBeta positive modulators, primary screen, biochemical, NADPH fluorescence (AID 623;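 active = NADPH fluorescence slope more negative than the mean of all samples by about 3 SD, 99.7% confidence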;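 also: fluorescence intensity change per second fitted from 20 to 320 s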). As to conditions: Recombinant KvBeta, NADPH fluorescence decrease slope, 10 min; at 10 µM; stronger effect = lower value.
Experiment [6] has as its target Alpha-2C adrenergic receptor (Homo sapiens) (UniProt P18825). The experiment is described as follows: modulators of alpha2C/GIRK thallium flux, primary screen, cell-based, HEK293 alpha2C/GIRK1/2 (AID 624;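 active = fluorescence slope after compound addition differing from the mean of all screened samples at 99.7% confidence, in either direction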;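 also: slope of fluorescence ratio to pre-addition baseline per second over 15 to 24 s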). As to conditions: thallium flux BTC fluorescence, at 10 µM, actives lie on both sides.
The nature of experiment [7]: inhibitors of Sendai virus-induced IRF3 signaling, primary screen, TLR/RLR signaling modifier project, cell-based, Sendai virus stimulus, luciferase, 10K MLSCN set (AID 602276;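 active = inhibition at or above 50% at 10 µM; inactive = inhibition below 50%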;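 also: firefly luciferase from ISG56 promoter only with Renilla not read in this screen; 0% = Sendai virus plus DMSO and 100% = medium plus DMSO without virus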). As to conditions: HEK293 RL24 IRF3 luciferase reporter, at 10 µM, stronger effect = higher value.
The nature of experiment [8]: inhibitors of poly I:C-induced TLR3 signaling, primary screen, cell-based, poly I:C stimulus, luciferase, 10K MLSCN set (AID 602277;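 active = inhibition of the reporter signal at or above 50%; inactive = inhibition below 50%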). As to conditions: HEK293-TLR3 RL24 IRF3 luciferase reporter, at 10 µM, stronger effect = higher value.

Chain of Voltage-gated potassium channel subunit beta-2 (Rattus norvegicus) (P62483 whole entry, looked up): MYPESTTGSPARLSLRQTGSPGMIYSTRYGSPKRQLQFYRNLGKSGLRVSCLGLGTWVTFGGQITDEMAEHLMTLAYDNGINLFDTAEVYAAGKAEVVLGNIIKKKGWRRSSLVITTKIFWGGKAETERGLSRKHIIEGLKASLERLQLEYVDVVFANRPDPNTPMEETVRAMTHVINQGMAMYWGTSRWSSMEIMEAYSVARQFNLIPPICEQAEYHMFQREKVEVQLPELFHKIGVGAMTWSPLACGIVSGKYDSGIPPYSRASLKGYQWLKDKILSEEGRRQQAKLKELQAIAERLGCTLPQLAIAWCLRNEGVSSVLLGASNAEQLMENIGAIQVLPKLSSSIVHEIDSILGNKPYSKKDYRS
Chain of Alpha-2C adrenergic receptor (Homo sapiens) (P18825 whole entry, looked up): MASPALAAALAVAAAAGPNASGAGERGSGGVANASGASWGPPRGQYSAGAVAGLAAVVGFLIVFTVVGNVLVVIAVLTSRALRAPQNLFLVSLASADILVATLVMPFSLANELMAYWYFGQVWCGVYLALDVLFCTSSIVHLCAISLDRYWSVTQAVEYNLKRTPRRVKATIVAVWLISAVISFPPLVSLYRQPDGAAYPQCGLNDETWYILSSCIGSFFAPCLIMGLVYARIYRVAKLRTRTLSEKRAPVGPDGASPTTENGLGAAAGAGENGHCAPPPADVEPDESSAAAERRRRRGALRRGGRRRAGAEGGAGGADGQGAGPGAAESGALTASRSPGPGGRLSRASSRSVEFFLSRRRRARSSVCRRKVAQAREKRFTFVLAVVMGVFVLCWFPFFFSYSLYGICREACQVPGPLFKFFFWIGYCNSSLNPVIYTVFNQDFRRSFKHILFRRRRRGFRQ

In experiment [1], `c1cncc(CNC2=NCCCCC2)c1` registered a cell count of 315. The inhibition in experiment [1] was 2.9% (inactive); in experiment [3] it was -154% (inactive); in experiment [7], 5.89% (inactive); in experiment [8], 24.1% (inactive). For the same compound, the inhibition of aggregation in experiment [2] was 2.4% (inactive). Moreover, the nuclei count is 114% in experiment [2] and 127% in experiment [3]. Also, the fluorescence slope in experiment [4] is -0.469 (inactive). In addition, the NADPH fluorescence slope in experiment [5] is -0.000124 (inactive). Also, in experiment [6], the slope is 0.0069 (inactive).
In experiment [1], `CC(C)OCCCNC(=O)c1c(N)n(CC2CCCO2)c2nc3ccccc3nc12` (centres undefined) displayed a cell count of 430. Further, the inhibition was -6.7% (inactive) in experiment [1], -83% (inactive) in experiment [3], 11.4% (inactive) in experiment [7] and 19.9% (inactive) in experiment [8]. The inhibition of aggregation in experiment [2] is -14.6% (inactive). The nuclei count in experiment [2] worked out at 75%; in experiment [3] it was 196%. Also, in experiment [4], the fluorescence slope was -0.0369 (inactive). For the same compound, the NADPH fluorescence slope in experiment [5] was 2e-05 (inactive). In experiment [6], the slope is 0.00623 (inactive).
On to `CCOC(=O)C1SC2(C(F)F)CC1(O)c1c(c(OC)c3occc3c1OC)O2` (centres undefined), for which the cell count in experiment [1] is 665. Further, the inhibition in experiment [1] was -5.1% (inactive); in experiment [3], 52.9% (inactive); in experiment [7], 4.1% (inactive); in experiment [8], 14.4% (inactive). For the same compound, the inhibition of aggregation in experiment [2] is 13% (inactive). Besides, the nuclei count stood at 98.5% in experiment [2] and 105% in experiment [3]. In addition, the fluorescence slope in experiment [4] was -0.326 (inactive). Further, the NADPH fluorescence slope in experiment [5] is -5.6e-05 (inactive). Also, in experiment [6], the slope is 0.00497 (inactive).
In experiment [1], `COc1ccc(N2CCN(CCCN)CC2)cc1` displayed a cell count of 356. The inhibition in experiment [1] is 2.8% (inactive); in experiment [3] it was -21% (inactive); in experiment [7], 11.2% (inactive); in experiment [8], 15.4% (inactive). Also, in experiment [2], the inhibition of aggregation is -5.7% (inactive). The nuclei count came to 106% in experiment [2] and 113% in experiment [3]. Also, in experiment [4], the fluorescence slope was -0.603 (inactive). The NADPH fluorescence slope in experiment [5] is -1.3e-05 (inactive). The slope in experiment [6] is 0.00595 (inactive).
With `CCCCCCOc1ccc(CN2CCN(C)CC2)cc1`, the cell count in experiment [1] was 302. Besides, the inhibition in experiment [1] is -5% (inactive); in experiment [3], -127% (inactive); in experiment [7] it was 25.8% (inactive); in experiment [8] it was 8.4% (inactive). Moreover, the inhibition of aggregation in experiment [2] was 2.1% (inactive). The nuclei count in experiment [2] turned out to be 107%; in experiment [3], 128%. For the same compound, the fluorescence slope in experiment [4] was -0.46 (inactive). Moreover, the NADPH fluorescence slope in experiment [5] was -0.000138 (inactive). Moreover, in experiment [6], the slope was 0.00769 (inactive).
Consider `CN(C)c1cc(N)c2c(n1)CCC2` (tested in a mixture with another compound), for which the cell count in experiment [1] is 443. Besides, the inhibition was -0.3% (inactive) in experiment [1], -17.4% (inactive) in experiment [3], 11.4% (inactive) in experiment [7] and 17.8% (inactive) in experiment [8]. The inhibition of aggregation in experiment [2] was -9% (inactive). Besides, the nuclei count in experiment [2] turned out to be 98.2%; in experiment [3], 124%. Besides, in experiment [4], the fluorescence slope is -0.376 (inactive). Also, the NADPH fluorescence slope in experiment [5] is -5.8e-05 (inactive). Moreover, in experiment [6], the slope was 0.00598 (inactive).
In turn, `CC(=NCCCN1CCOCC1)c1c(O)n(-c2ccccc2C)c(=O)[nH]c1=O` came in with a cell count in experiment [1] of 377. Besides, the inhibition in experiment [1] is 3.3% (inactive); in experiment [3], -21.8% (inactive); in experiment [7], 7.9% (inactive); in experiment [8], 15% (inactive). For the same compound, the inhibition of aggregation in experiment [2] is -27.1% (inactive). Also, the figures for the nuclei count in experiment [2] and in experiment [3] were 107% and 112%, respectively. Moreover, in experiment [4], the fluorescence slope was -0.506 (inactive). Besides, the NADPH fluorescence slope in experiment [5] was -3.5e-05 (inactive). For the same compound, the slope in experiment [6] is 0.00474 (inactive).
Take `Cc1oc2ccc(OC(=O)N(C)C)cc2c1C(=O)OC(C)C`: the cell count in experiment [1] stood at 450. Besides, the inhibition in experiment [1] is 0.8% (inactive); in experiment [3] it was -78.3% (inactive); in experiment [7], 9.46% (inactive); in experiment [8], -11.8% (inactive). For the same compound, in experiment [2], the inhibition of aggregation is 1.1% (inactive). The nuclei count was determined as 99.7% in experiment [2] and 155% in experiment [3]. For the same compound, in experiment [4], the fluorescence slope was -0.606 (inactive). Besides, the NADPH fluorescence slope in experiment [5] was -3.3e-05 (inactive). Also, in experiment [6], the slope is 0.00801 (inactive).
In experiment [1], `O=c1[nH]c(=O)n(Cc2ccc(F)cc2)c(O)c1C=NCCCN1CCOCC1` registered a cell count of 728. Besides, the inhibition in experiment [1] was -22.4% (inactive); in experiment [3], 35.3% (inactive); in experiment [7], -0.0843% (inactive); in experiment [8] it was 3.86% (inactive). Moreover, the inhibition of aggregation in experiment [2] is 4.6% (inactive). In addition, the nuclei count in experiment [2] was determined as 105%; in experiment [3], 101%. Further, the fluorescence slope in experiment [4] was -0.441 (inactive). In addition, the NADPH fluorescence slope in experiment [5] was 1.3e-06 (inactive). The slope in experiment [6] was 0.00502 (inactive).
On to `CN1CCN(c2c[nH]c(=O)[nH]c2=O)CC1`, for which the cell count in experiment [1] turned out to be 446. Moreover, the inhibition in experiment [1] is 0% (inactive); in experiment [3] it was -143% (inactive); in experiment [7], 2.56% (inactive); in experiment [8], 19.8% (inactive). Further, the inhibition of aggregation in experiment [2] is -25.3% (inactive). The nuclei count in experiment [2] is 90.3%; in experiment [3], 105%. In addition, in experiment [4], the fluorescence slope was -0.495 (inactive). Moreover, in experiment [5], the NADPH fluorescence slope was -3.4e-05 (inactive). In experiment [6], the slope was 0.00648 (inactive).
For the compound `Cc1ccc(OCC(=O)NCCN2CCN(C(=O)COc3ccc(C)cc3)CC2)cc1`, in experiment [1], the cell count was found to be 635. Besides, the inhibition in experiment [1] was -0.2% (inactive); in experiment [3], -103% (inactive); in experiment [7], -9.99% (inactive); in experiment [8], -18.3% (inactive). Besides, the inhibition of aggregation in experiment [2] is 9.1% (inactive). The nuclei count in experiment [2] was 94.7%; in experiment [3], 103%. Further, the fluorescence slope in experiment [4] was -0.611 (inactive). The NADPH fluorescence slope in experiment [5] is -2.9e-05 (inactive). For the same compound, the slope in experiment [6] is 0.00522 (inactive).
In experiment [1], `CCCCOc1ccc(CN2CCN(CCO)CC2)cc1` registered a cell count of 644. Besides, the inhibition in experiment [1] is 2.9% (inactive); in experiment [3], -3.3% (inactive); in experiment [7], 5.26% (inactive); in experiment [8] it was 10.1% (inactive). In addition, the inhibition of aggregation in experiment [2] is -4.6% (inactive). Further, the nuclei count in experiment [2] came to 115%; in experiment [3], 96.5%. The fluorescence slope in experiment [4] is -0.43 (inactive). Further, the NADPH fluorescence slope in experiment [5] is -0.00013 (inactive). In experiment [6], the slope is 0.00523 (inactive).
In turn, `CCN1c2nc3c(C)cccn3c(=O)c2CC2(C(=O)N(C)C(=O)N(C)C2=O)C1C` (centres undefined) returned a cell count in experiment [1] of 413. The inhibition in experiment [1] was 8.9% (inactive); in experiment [3] it was 19.8% (inactive); in experiment [7], 16.5% (inactive); in experiment [8], 17.7% (inactive). Moreover, in experiment [2], the inhibition of aggregation is 8.3% (inactive). The results for the nuclei count in experiment [2] and in experiment [3] were 100% and 111%, respectively. Moreover, the fluorescence slope in experiment [4] is -0.477 (inactive). The NADPH fluorescence slope in experiment [5] was -5.3e-05 (inactive). Further, the slope in experiment [6] was 0.00711 (inactive).
For `CC#CP(=O)(OCC)C(O)(c1ccccc1)C(F)(F)F` (centres undefined), the cell count in experiment [1] was 621. For the same compound, the inhibition in experiment [1] is 12.5% (inactive); in experiment [3], -29.4% (inactive); in experiment [7], 15% (inactive); in experiment [8] it was 23.4% (inactive). Further, the inhibition of aggregation in experiment [2] is 4.9% (inactive). Further, the nuclei count stood at 90.8% in experiment [2] and 110% in experiment [3]. In addition, the fluorescence slope in experiment [4] is -0.621 (inactive). Besides, in experiment [5], the NADPH fluorescence slope is 5.6e-07 (inactive). In addition, in experiment [6], the slope is 0.0037 (inactive).

The values above are taken from PubChem BioAssay.
